Here are results for 20 compounds from PubChem BioAssay AID504773 (Broad Institute, 2011).

Results with a measured potency or affinity are listed apart. A number with no mark means an inactive call.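 The calls were made as follows: active = polarization signal falls with dose and the fitted half-maximal concentration is at or below ten times the sample's top valid dose; inconclusive = flat curve at 30 to 70% inhibition, or poor fit; inactive = signal rises, flat within 30%, or potency beyond limit.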

This assay concerns the target Golgi-associated PDZ and coiled-coil motif-containing protein (Homo sapiens) (UniProt Q9HD26). The assay can be described thus: potency against CAL PDZ-peptide interaction – biochemical, fluorescence polarization, Cerulean-tagged CAL PDZ, cherry-picks, dose response (AID 504773).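 Also: 0% = DMSO neutral wells and -100% = excess unlabeled competitor peptide wells.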 To be noted: CAL PDZ-peptide binding, 1 h; series mostly up to 50 µM; activity change, negative = inhibition: at the top concentration. For orientation: In fluorescence polarisation assays a small probe gives low polarisation when free and higher when bound to something large.
For `Cc1ccc2nc(NC(=O)COC(=O)c3ccncc3)sc2c1`, the “activity change, negative = inhibition” value was 5.09%.

On to `Cc1ccccc1N1CCN(S(=O)(=O)c2ccccc2)CC1`, for which the “activity change, negative = inhibition” value was 5.45%.

For the compound `O=C(CN1C(=O)NC2(CCCC2)C1=O)Nc1ccc(F)c(F)c1F`, the “activity change, negative = inhibition” value is -17.6%.

For the compound `Cc1c(Cl)c(C(=O)N2CCCC2)nn1C`, the “activity change, negative = inhibition” value is -31.7%.

In the case of `c1cc(-c2nnc(-c3ccncc3)o2)ccn1`, the “activity change, negative = inhibition” value was 18.2%.

For `O=C(NC1CCCN(Cc2ccc(Cl)cc2)C1)c1cccc(N2CCCC2=O)c1` (stereo not given), the “activity change, negative = inhibition” value was 9.36%.

Regarding `O=C(NCC(=O)N1CCC(N2CCCCC2)CC1)C1CCCCC1`, the “activity change, negative = inhibition” value was 7.41%.

As to `O=C(Nc1ccc(Cl)cc1)c1ccc(CN2CCc3ccccc3C2)cc1`, the “activity change, negative = inhibition” value was -19.8%.

`CC1=NN(C(N)=S)C(=O)C1N=Nc1ccc(Cl)cc1` (stereo not given): the “activity change, negative = inhibition” value is 9.11%.

Take `CC1CCCCC1NCC(=O)NCc1ccc(F)cc1` (stereo not given): the “activity change, negative = inhibition” value is -33.3%.

For `O=C(Nc1cc(Cl)ccc1N1CCOCC1)c1ccc2c(c1)OCCO2`, the “activity change, negative = inhibition” value was -28%.

Regarding `Cn1nc(C(=O)N2CCCc3ccccc32)c2ccccc2c1=O`, the “activity change, negative = inhibition” value is -9.28%.

On to `CN=c1scc(C)n1/N=C/c1cc(Br)c(O)c(Br)c1`, for which the “activity change, negative = inhibition” value is 12.3%.

As to `C(=N\N1CCOCC1)/c1nc(-c2ccccc2)n2ccccc12`, the “activity change, negative = inhibition” value is -13.3%.

For `COc1cc(NS(=O)(=O)c2ccc(NC(=S)Nc3ccccc3)cc2)nc(OC)n1`, the “activity change, negative = inhibition” value is -0.366%.

Regarding `COc1ccc(N2CCN(C3CCCN(Cc4ccc(F)cc4)C3)CC2)cc1` (stereo not given), the “activity change, negative = inhibition” value was 20%.

As to `O=C(O)c1ccc(Oc2cc(Oc3ccc(C(=O)O)cc3)cc([N+](=O)[O-])c2)cc1`, the “activity change, negative = inhibition” value is -14.4%.

Turning to `COc1ccc(Br)c(C(=O)NC2CCCC2)c1`, the “activity change, negative = inhibition” value is 18.1%.

For `COc1cc(NC(=O)c2cccs2)ccc1NC(=O)c1ccccc1Cl`, the “activity change, negative = inhibition” value is 2.7%.

As to `CC1(C2CC2)NC(=O)N(CC(=O)NCC(=O)Nc2ccc(F)c(F)c2F)C1=O` (stereo not given), the “activity change, negative = inhibition” value is 22.9%.
